Experimental findings from ChEMBL document CHEMBL3988442, “University of Dundee, Small-Polar-MMV Screening Library” (2021) are described below.

The target of experiment [1] is T1, Aspartate--tRNA(Asp/Asn) ligase (Mycobacterium tuberculosis (strain ATCC 25618 / H37Rv)) (UniProt P9WFW3). Further: in the data most compounds retested in dose-response had high values.
T1 sequence (whole entry): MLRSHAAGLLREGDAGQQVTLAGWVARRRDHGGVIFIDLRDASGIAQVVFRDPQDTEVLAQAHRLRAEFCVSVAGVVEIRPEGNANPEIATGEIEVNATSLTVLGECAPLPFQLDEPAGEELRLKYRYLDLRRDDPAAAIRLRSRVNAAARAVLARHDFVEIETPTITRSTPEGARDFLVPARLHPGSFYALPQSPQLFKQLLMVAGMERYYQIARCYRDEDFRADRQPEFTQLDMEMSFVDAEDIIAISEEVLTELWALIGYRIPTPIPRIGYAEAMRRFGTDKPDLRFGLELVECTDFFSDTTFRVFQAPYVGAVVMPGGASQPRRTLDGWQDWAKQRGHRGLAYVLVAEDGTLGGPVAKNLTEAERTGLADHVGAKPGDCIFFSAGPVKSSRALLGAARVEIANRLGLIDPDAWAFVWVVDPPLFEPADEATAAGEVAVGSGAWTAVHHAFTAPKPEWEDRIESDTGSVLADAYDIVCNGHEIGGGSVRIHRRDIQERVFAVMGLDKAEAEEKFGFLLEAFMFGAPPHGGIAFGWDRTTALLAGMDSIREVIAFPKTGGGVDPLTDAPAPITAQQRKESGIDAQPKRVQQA
Description: Assay for Asp RNA synthetase-1 from Mycobacterium tuberculosis. The following applies: 30 µM. On the set-up: scale not given: direction of the effect not stated beside the values. Format: functional.

Experiment [2] addresses Shiga toxin 2 (Escherichia coli O157:H7) (UniProt P09385+P09386). Description: E. coli 0.157:H7 Shiga Toxin SOP - stx2 screening assay. The following applies: 30 µM. On the set-up: scale not given: direction of the effect not stated beside the values. The experiment is classed as functional.

`Cc1cc(NC(=O)NCC(C)O)n(C)n1` (stereo not drawn): the figures for the Percent Effect in experiment [1] and in experiment [2] were -2.68% and -5.14%, respectively.
In the same order, the values of `CC1CCCCN1c1nc2c(c(=O)[nH]1)CCN(Cc1cccnc1)C2` (stereo not drawn) are 1.98% and -8.32%.
Consider `CC1=NN(c2ccc(C(=O)N3CCCC(n4ccnc4)C3)cc2)CC1` (stereo not drawn), for which the Percent Effect in experiment [1] is 1.08%; in experiment [2] it was -30.6%.
Turning to `Fc1ccc(CN2CCC(c3n[nH]c4ncccc34)CC2)cc1F`, the Percent Effect came to 5.4% in experiment [1] and 15.2% in experiment [2].
On the same counts, the results for `Cc1ccc(CN(C)C(=O)CN2CCCC2Cn2cccn2)o1` (stereo not drawn) are -1.15% and -15.7%.
On the same counts, the results for `Cn1cc(CNCCn2cccn2)c(-c2cccnc2)n1` are 1.65% and -0.247%.
Turning to `O=C(CO)N1CCc2onc(Cn3cccn3)c2C1`, the values for the Percent Effect in experiment [1] and in experiment [2] were -1.21% and 7.04%, respectively.
On the same counts, the results for `CC(C)c1ncc2c(n1)CN(Cc1cccc(C#N)c1)CC2` are 0.9% and -1.08%.
In the same order, the values of `CCN1CCN(c2ncc(-c3cc(C)no3)c(-c3ccoc3C)n2)CC1` are 0.313% and -6.58%.
In the case of `Cc1nc(C)n(C2CCCN(C(=O)c3cnc[nH]3)C2)n1` (stereo not drawn), the Percent Effect is -5.96% in experiment [1] and 9.84% in experiment [2].
Take `Cn1cc(C2CC(=O)NC23CCN(CC2CC2)CC3)cn1` (stereo not drawn): the Percent Effect in experiment [1] is -4.05%; in experiment [2], -21.4%.
In the same order, the values of `CCCNC(=O)N1CCN(Cc2cc(C)no2)CC1` are -0.393% and 17.7%.
In the same order, the values of `Cc1occc1C(=O)N1CCc2ncnc(-c3cnn(C)c3)c2CC1` are -0.55% and -3.59%.
In the same order, the values of `Cc1nc(NCc2cccnc2)c2c(n1)c(C)nn2C` are 10.4% and -31.1%.
Turning to `CCOCC(O)CN1CCN(C(=O)CC(C)C)CC1` (stereo not drawn), the figures for the Percent Effect in experiment [1] and in experiment [2] were -2.19% and 18.6%, respectively.
On the same counts, the results for `CN(C)S(=O)(=O)N1CCN(c2nccc(C(F)(F)F)n2)CC1` are -6.64% and -2.87%.
On the same counts, the results for `Cc1cc(C)n(CCCNC(=O)[C@@H](C)NC(=O)OC(C)(C)C)n1` are 2.46% and 12.1%.
In the same order, the values of `CC(=O)N(Cc1ncc(C(C)C)o1)C1CCN(Cc2nccn2C)C1` (stereo not drawn) are 3.99% and 17.4%.
`C=C(C)COCCNC(=O)C1CCCN1C(C)=O` (stereo not drawn): the Percent Effect is -3.43% in experiment [1] and -6.8% in experiment [2].
In the same order, the values of `COc1cccc(C(=O)N2CCCC(C(=O)CCc3ccccc3)C2)c1` (stereo not drawn) are 4.2% and -7.01%.
On the same counts, the results for `COCCc1noc(CN2CCCC(Cn3nc(C)nc3C)C2)n1` (stereo not drawn) are 12.8% and 22.8%.
In the case of `COc1cccc(CNC(=O)N2CCN(Cc3cc(C)on3)CC2)c1`, the Percent Effect in experiment [1] was -2.94%; in experiment [2], 4.64%.
In the same order, the values of `O=C(c1cccnc1-n1cccn1)N1CCN(CC2CC2)CC1` are -1.91% and 7.9%.
For `Cc1noc(C2CCCN(C(=O)c3ccc(Br)cc3F)C2)n1` (stereo not drawn), the Percent Effect in experiment [1] is -4.41%; in experiment [2], 20.7%.
Turning to `Cc1cc(CN(Cc2cccs2)CC2CCCO2)no1` (stereo not drawn), the figures for the Percent Effect in experiment [1] and in experiment [2] were 1.32% and 12.5%, respectively.
With `Cn1cc(N2CC3(CCN(S(=O)(=O)C4CC4)C3)CC2=O)cn1` (stereo not drawn), the Percent Effect in experiment [1] is -0.32%; in experiment [2] it was -17.6%.
On the same counts, the results for `CCc1nc(CC(=O)N2CCN(c3cnccn3)CC2)cs1` are -3.74% and -11.5%.
On the same counts, the results for `Cc1ncsc1CN1CC[C@H]2OCC[C@@]2(C(=O)NC(C)C)C1` are 2.43% and -7.46%.
On the same counts, the results for `Cc1cc(NC(=O)N2CCN(c3nc(C)c(C)s3)CC2)no1` are 0.38% and -22.7%.
On to `CNC(=O)c1cccc(C2CNCCN2C(C)=O)c1` (stereo not drawn), for which the results for the Percent Effect in experiment [1] and in experiment [2] were -2.04% and -2.23%, respectively.
In the same order, the values of `CC(c1ccco1)N(C)Cc1nc2c(cnn2C)c(=O)[nH]1` (stereo not drawn) are -2.56% and -9.3%.
On the same counts, the results for `CS(=O)(=O)N1CCN(C(=O)Cn2ccc3c(Cl)cccc32)CC1` are -0.673% and -16.5%.
In the same order, the values of `COCc1nc(C(=O)NS(=O)(=O)c2ccc(C)s2)cs1` are 0.678% and -34.1%.
As to `COc1ccc(NC(=O)c2ccc(-n3ncc(C#N)c3N)cc2)cn1`, the Percent Effect was 1.4% in experiment [1] and -48.1% in experiment [2].
On the same counts, the results for `Cc1ccc(F)c(-n2nnc(C(=O)O)c2-c2ccncc2)c1` are 6.35% and -7.89%.
On to `CCN(CC)CCNC(=O)c1cnc(C(C)(C)C)s1`, for which the Percent Effect in experiment [1] is -0.45%; in experiment [2] it was 17.4%.
On to `Cc1cccc(CN2C(=O)CC[C@@H]3[C@H]2CCN3CC2CCOCC2)n1`, for which the Percent Effect is -1.51% in experiment [1] and -5.24% in experiment [2].
Take `O=c1cc(CN2CCCC(CCc3c(F)cccc3F)C2)[nH]c(=O)[nH]1` (stereo not drawn): the Percent Effect in experiment [1] was 3.07%; in experiment [2], -12.7%.
As for `Cc1nc(C)n(C2CCCN(C(=O)CCCn3ccnc3)C2)n1` (stereo not drawn), the Percent Effect is -0.127% in experiment [1] and -12.7% in experiment [2].
On the same counts, the results for `O=C(NCC1CC1)[C@H]1C[C@@H]2CN(S(=O)(=O)Cc3ccccc3)C[C@H]1O2` are 4.1% and -14.6%.
`O=C(c1ccc(F)cc1Cl)N1CCC(Nc2cccnn2)CC1`: the values for the Percent Effect in experiment [1] and in experiment [2] were 4.05% and -21.1%, respectively.
Take `Cc1cc(C)n(CC2CCCN2CCc2ccncc2)n1` (stereo not drawn): the Percent Effect in experiment [1] is -1.26%; in experiment [2], -7.41%.
In the same order, the values of `CCc1nc(C(=O)N2CCCC2)nn1-c1ccccc1Cl` are -1.24% and 6.73%.
In the case of `Cc1cc(N2CCN(Cc3nccn3C)CC2)cc(C)n1`, the Percent Effect was 2.09% in experiment [1] and -75.9% in experiment [2].
In the same order, the values of `Cc1nccn1-c1cccc(C2CCCN(C3CCCCC3)C2)n1` (stereo not drawn) are -3.11% and -8.84%.
In the same order, the values of `COc1c(CNCc2ccc(CN(C)C)cc2)c(C)nn1C` are 2.29% and -30.1%.
On the same counts, the results for `Cc1cc(C)n(CC2CCCCN2C(=O)c2cnn(C)c2)n1` (stereo not drawn) are -5.01% and -14%.
As for `CC(=O)N1CCC(c2cncc(Oc3ccccc3)n2)CC1`, the Percent Effect in experiment [1] was determined as 0.485%; in experiment [2] it was 3.32%.
In the same order, the values of `CC1CCCN(Cc2coc(-c3cccc(F)c3)n2)C1` (stereo not drawn) are -10.1% and 7.24%.
In the same order, the values of `Cc1nn(C)c(N(C)C)c1CNC1CCc2c(F)cccc21` (stereo not drawn) are -3.35% and 33.1%.
Take `CCOc1cccc2c1OCC(C(=O)NS(=O)(=O)c1ccc(C)s1)=C2`: the Percent Effect in experiment [1] is 4.55%; in experiment [2], 2.64%.
On the same counts, the results for `O=C(C1CCS(=O)(=O)C1)N1CCN(c2cnccn2)CC1` (stereo not drawn) are 0.204% and 25.5%.
In the same order, the values of `Cc1nc(C2CCCN(C(=O)c3cccc(S(C)(=O)=O)c3)C2)no1` (stereo not drawn) are -2.72% and -6.27%.
As for `O=C(Cn1cccn1)NCC1(c2ccccc2)CC1`, the figures for the Percent Effect in experiment [1] and in experiment [2] were -2.68% and 16.1%, respectively.
For the molecule `CO[C@@H]1CC[C@H]2[C@H]1OCCN2C(=O)C1=CCCC1`, the figures for the Percent Effect in experiment [1] and in experiment [2] were 3.45% and -25.5%, respectively.
In the same order, the values of `COCCO[C@@H]1CCN(Cc2csc(C)n2)[C@H]1Cc1ccccc1` are 3.03% and 1.09%.
In the same order, the values of `CCNC(=O)N(C)C(c1cccc(F)c1)c1ccccn1` (stereo not drawn) are -4.31% and -5.85%.
On the same counts, the results for `CCN(CC1CCOC1)C(=O)c1cccnc1N1CCOCC1` (stereo not drawn) are -1.66% and 25.6%.
`Cc1cnn(CC2CN(c3cnc4ccccc4n3)CCO2)c1` (stereo not drawn): the Percent Effect in experiment [1] was -11.1%; in experiment [2], -0.837%.
In the same order, the values of `O=C(C1=CCCC1)N1CCC[C@]2(C[C@@H](OCc3ccncc3)CO2)C1` are 5.27% and -14.6%.
With `c1ccc(OC[C@]23COC[C@H]2CN(c2ncccn2)C3)nc1`, the Percent Effect in experiment [1] is 1.95%; in experiment [2] it was -23.2%.
In the same order, the values of `Cc1ccc(N2CCCc3sc(C(=O)NCc4cccnc4)nc32)nn1` are -2.44% and -41.7%.
On the same counts, the results for `CC(NC(=O)N1CCN(c2ccccc2)CC1)c1nncn1C` (stereo not drawn) are 1.07% and -28.9%.
On the same counts, the results for `CC(C)(C)c1cnc(CN2CCCC2Cn2cccn2)o1` (stereo not drawn) are -3.34% and 0.322%.
As to `Cc1ccc(-c2cc(N)c(=O)n(CC(=O)NCC3CCCCC3)n2)s1`, the figures for the Percent Effect in experiment [1] and in experiment [2] were 7.19% and 2.09%, respectively.
`Cc1ccc(-c2nc(CN3CCc4nn(C)c(=O)cc4C3)no2)cc1`: the Percent Effect was 5.81% in experiment [1] and -0.113% in experiment [2].
On the same counts, the results for `Cc1cnn(C2CN(CC(=O)Nc3cccnc3)C2)c1` are 3.91% and 11%.
On the same counts, the results for `CCN1CCC2(C=C(C(=O)NC3CC3)c3ccccc32)CC1` are -0.796% and 1.55%.
Consider `Cc1ncccc1Oc1nccnc1C1CCN(C(C)C)CC1`, for which the figures for the Percent Effect in experiment [1] and in experiment [2] were -4.09% and -1.37%, respectively.
As to `N#Cc1cccc(S(=O)(=O)NC2CCN(Cc3ccccc3)C2=O)c1` (stereo not drawn), the Percent Effect in experiment [1] is -1.89%; in experiment [2], 8.07%.
In the same order, the values of `CCn1nc2c(cc1=O)CN(Cc1nc3ccccc3c(=O)[nH]1)CC2` are -3.91% and 1.48%.
On the same counts, the results for `Cc1ccc(NC2CCN(C(=O)Cc3ccc(C#N)cc3)CC2)nn1` are 4.2% and -11.6%.
On the same counts, the results for `CCN1CCCC1CN(CCN(C)C)S(=O)(=O)c1cccc(C#N)c1` (stereo not drawn) are 5.06% and -21%.
For the molecule `COc1ccccc1OCC(=O)NS(=O)(=O)c1cc(F)ccc1F`, the values for the Percent Effect in experiment [1] and in experiment [2] were 0.145% and -7.87%, respectively.
